Shown are actives, neighbours in structure and some others; about 11% of the full set was active somewhere.
HCV inhibitor: HCV inhibition. Huh7.5.1 HCVcc-Cre infection, luciferase reporter, 44 h. Potency, µM (titrated, usually from 41.8 µM), for inactives: top-dose activity change, negative = inhibition, usual class: inhibitors. 340,000 compounds, 3.4% hits; further: on the % scale 0 is the no-effect control and ±100 the full control effect
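1,000 cells/well; 4 h culture; + compound; + HCVcc-Cre (~0.5 moi); 44 h; luciferase substrate, RT 15 min; read 15 sec.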
Pf growth 96h: inhibits malaria parasite growth, 96 h | P. falciparum luciferase reporter growth, 96 h | Potency, µM (titrated, usually from 28.7 µM), for inactives: top-dose activity change, negative = inhibition, most hits filed as inhibitors | 320,000 compounds, 6.9% hits | AID 504834; further: on the % scale 0 is the no-effect control and ±100 the full control effect
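Delayed-death screen, second-generation endpoint: infected erythrocytes, 2% hematocrit, 0.05% parasitemia final; 96 hours at 37 C, 5% CO2; luciferase detection reagent; luminescence decrease equals reduced growth.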
Vaccinia Venus: inhibitors of vaccinia virus (Venus reporter). Vaccinia virus Venus reporter expression, fluorescence. Potency, µM (series often up to 36.5 µM), inactives show top-dose activity change, negative = inhibition, most hits filed as inhibitors. 330,000 compounds, 0.46% hits; calls by dose curve; tested in A549 cells; further: on the % scale 0 is the no-effect control and ±100 the full control effect; nearly all actives have a fitted effect of over 30% in size
Pf growth 48h: inhibits P. falciparum growth in the first generation, 48 h | Potency, µM (series often up to 28.7 µM), for inactives: at the top dose activity change, negative = inhibition, usual class: inhibitors | P. falciparum luciferase growth in erythrocytes, 48 h | AID 504832 | 310,000 compounds, 5.9% hits; further: on the % scale 0 is the no-effect control and ±100 the full control effect
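Luciferase-expressing parasites in RBCs, 2% Hct / 0.1% parasitemia final; RPMI 1640 + 0.5% Albumax; 37 C, 5% CO2, one generation; luminescence read-out, lower signal = inhibition.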
VACV mCherry inh: inhibitors of vaccinia virus infection (mCherry reporter signal). Vaccinia virus mCherry reporter infection, fluorescence. 310,000 compounds, 0.63% hits. Potency, µM (titrated, usually from 36.5 µM), inactives show at the highest dose activity change, negative = inhibition, usual class: inhibitors; calls by dose curve; tested in A549 cells; further: on the % scale 0 is the no-effect control and ±100 the full control effect; nearly all actives have a fitted effect of over 35% in size
NS1 inh: influenza NS1 inhibition. Potency, µM (titrated, usually from 46.1 µM), inactives show top-dose activity, positive = more growth. 270,000 compounds, 0.4% hits. AID 2326; calls by dose curve; further: actives are rising curves; nearly all actives have a fitted effect of over 50% in size
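Growth recovery, yeast-based: influenza A NS1 expressed in S. cerevisiae causes slow growth, and suppressors are detected by OD600. The parent strain without NS1 is used as positive control.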
Active calls of the source: *; i = inactive; ? = inconclusive; / = no result given; [ ] = dose if it differs, or a comment. Unless noted, the call rests on the fitted dose curve; in most records, active means well fitted inhibition curve with a large enough effect; inconclusive means small, poorly fitted or top-dose-only effect, or another doubt; inactive means no such curve, though single readings can be large or run the other way. Potency means the concentration at half of the fitted maximal effect.

SMILES	HCV inhibitor	Pf growth 96h	Vaccinia Venus	Pf growth 48h	VACV mCherry inh	NS1 inh
O=C1N/C(=N/O)S/C1=C/c1cccc([N+](=O)[O-])c1	6%	?	-2%	13%	i	/
O=C(Nc1ccc(OCC(F)(F)C(F)F)c(C(F)(F)F)c1)c1ccccc1O	6.3µM*	3.7µM*	10µM*	2.1µM*	?	-48%
COc1ccccc1C1CN(CC(=O)N2CCC(C(O)c3ccccn3)CC2)Cc2ccccc2O1 (stereo unspecified)	/	/	-15%	/	-23%	/
Cc1ccccc1-c1nnc(SCC(=O)c2c(N)n(C3CC3)c(=O)[nH]c2=O)o1	4%	-26%	/	-18%	/	/
NC(=O)c1ccc(-c2noc(-c3ccccc3F)n2)cc1	/	227%	/	236%	/	/
O=C(Oc1ccc(Cl)c2cccnc12)c1ccco1	?	74%	-8%	12µM*	/	-5%
C=C[C@@H](C)N(Cc1ccc(OC)cc1)S(=O)(=O)N(Cc1ccccc1)[C@H](C=C)C(C)C	14%	?	-10%	3.3µM*	-22%	/
COc1ccc(-c2csc(N(CCCN(C)C)C(=O)c3ccc(C)cc3)n2)cc1	25µM*	?	?	8.3µM*	-12%	5%
O=C(c1ccccc1)c1ccc(OCC(O)CNC2CCCc3ccccc32)cc1 (stereo unspecified)	?	10µM*	-19%	?	-9%	9%
OCCCc1cn(CC2CCCCC2)nn1	17%	51%	-13%	27%	-19%	-2%
COC(=O)c1cc(Nc2cc(C)c3ccc(O)cc3n2)cc(C(=O)OC)c1	-14%	?	-18%	?	-12%	6%
Cc1cccc(NS(=O)(=O)c2cc3c4c(c2)CCN4C(=O)CC3)c1C	?	?	-17%	-16%	i	/
CCCCn1c2ccc(F)cc2c2nnc(SCCN(CC)CC)nc21	/	/	-17%	/	-15%	/
CCc1ccc(C2N(c3ccc(OC)cc3)C(=O)C3CCCN32)cc1 (stereo unspecified)	17%	-5%	-7%	/	-7%	-2%
Cc1cccc(C)c1NC(=O)C1(C)CSCC(=O)N1CCc1ccccc1 (stereo unspecified)	/	/	2%	/	i	/
O=C1/C(=C/c2ccc(C(=O)O)cc2)CCC/C1=C\c1ccc(C(=O)O)cc1	7%	1.5µM*	-3%	2.1µM*	i	23%
CCc1nc(CN2CCCC(C(=O)c3ccc4c5c(cccc35)CC4)C2)c(C)[nH]1 (stereo unspecified)	10µM*	1%	-13%	?	-22%	3%
Cc1ccc(Cn2nnc3c(=O)[nH]c(C4CCN(C(=O)Cc5cccs5)CC4)nc32)cc1	15%	?	-14%	-50%	i	2%
COc1ccc(CNC(=O)c2ccc3ccccc3n2)cc1OC	10µM*	34%	-14%	4%	-27%	-22%
COC(=O)c1[nH]c2ccc(Br)cc2c1NC(=O)CN1CCCCC1CCO (stereo unspecified)	?	5.2µM*	-27%	?	-16%	16%
COc1ccc(C(=O)N/C(=C\c2cn(S(=O)(=O)N(C)C)c3ccccc23)C(=O)N2CCN(C)CC2)cc1OC	/	/	-13%	/	?	/
COc1ccc2[nH]c3c(c2c1)CCN1C(=O)C(CC(=O)NCc2ccco2)C[C@H](C(=O)N(C(C)C)C(C)C)[C@@]31C (stereo partly specified)	?	/	?	/	-18%	/
Cc1ccc(C(=O)NCc2ccco2)cc1S(=O)(=O)N1CCOCC1	0%	-7%	-19%	?	-16%	2%
COC(=O)c1cc(COC(=O)c2ccc3ccccc3n2)oc1C	4%	/	-11%	23%	-12%	-53%
Cc1cc(=O)[nH]c(Nc2ccc(Cl)cc2)n1	2%	-7%	/	-1%	/	-15%
SMILES	HCV inhibitor	Pf growth 96h	Vaccinia Venus	Pf growth 48h	VACV mCherry inh	NS1 inh
O=C(Cn1nnc(-c2ccccc2)n1)N/N=C/c1cc([N+](=O)[O-])c(Cl)cc1Cl	?	31%	-3%	14%	i	3%
COc1cccc(C(C(=O)NC2CCCC2)N(C(=O)c2ccco2)c2ccc(C(C)=O)cc2)c1OC (stereo unspecified)	27%	-6%	-5%	?	i	-4%
O=C(CN1C(=O)/C(=C\c2cccc(Cl)c2)Oc2ccccc21)N1CCN(c2ccccn2)CC1	/	9.3µM*	/	23%	/	/
CCOc1ccc(NC(=O)CN(C)C(=O)C2CCCC2)cc1OCC	-15%	0%	/	-16%	/	/
O=C(Nc1nc2c(cc3c4c(cccc42)CC3)s1)c1ccccc1Cl	6.3µM*	-89%	-12%	-12%	-9%	5%
COc1ccc(Cl)cc1S(=O)(=O)N1CCN(C(=O)c2cc(OC)c(OC)c(OC)c2)CC1	4%	12µM*	-25%	?	-10%	-10%
CC1CCCC(C)N1C(=O)Cn1c(SCC(=O)NCc2ccc3c(c2)OCO3)nc2ccccc21 (stereo unspecified)	4%	-18%	1%	6.6µM*	-8%	-15%
COc1ccc(C(=O)N/C(=C\c2cn(S(=O)(=O)N(C)C)c3ccccc23)C(=O)NCCCn2ccnc2)cc1	7%	24%	-9%	12µM*	-3%	-4%
CN1CCCCC1CCN1c2ccccc2Sc2ccc(S(C)=O)cc21 (stereo unspecified)	?	1.5µM*	-26%	?	-27%	/
CCN(C(=O)Cc1c(C(=O)O)[nH]c2ccccc12)c1cc(OC)ccc1OC	15%	7.4µM*	/	?	/	-8%
O=C(CCc1nc2ccccc2c(=O)[nH]1)Nc1nnc(SCc2ccccc2)s1	?	10%	-7%	12%	-12%	/
CCn1c2ccccc2c2cc(NC(=O)c3cc(C)on3)ccc21	14µM*	?	?	?	-28%	/
O=c1c2ccccc2[nH]c2ccc(O)cc12	-1%	?	-2%	-10%	?	1%
CCN(Cc1cc(=O)oc2cc(C)ccc12)c1ccccc1	22µM*	?	/	?	/	14%
COc1ccc2c(c1)c(CC(=O)Nc1ccc(C)cc1)c(C)n2C(=O)c1ccc(Cl)cc1	-4%	-13%	-2%	/	/	2%
Cc1ccc[n+](C(C)C(=O)c2ccc(Cl)cc2)c1 (stereo unspecified)	10%	170%	/	?	/	3%
O=C1[C@H]2[C@@H](c3ccc(F)cc3)N3C(=O)N(c4ccc(Br)cc4)C(=O)[C@@]3(Cc3ccccc3)[C@H]2C(=O)N1C1CCCCC1	2%	3.7µM*	?	3.3µM*	i	?
COc1ccc(NC(=O)c2ccc(Cl)c(S(=O)(=O)NCC3CCCO3)c2)c(OC)c1 (stereo unspecified)	?	12µM*	/	?	/	16%
Cc1ccc(CN2CCSc3ccc(C(=O)NCCCN4CCOCC4)cc32)cc1	-21%	162%	/	?	/	3%
Cc1cc(C(=O)CSc2nnc(-c3cccs3)o2)c(C)n1-c1ccccc1	8.9µM*	?	/	15%	/	8%
O=C(CCc1c[nH]c2ccccc12)OCc1ccc(Br)cc1	23%	?	-8%	-18%	-11%	-16%
